This note sets out measurements from ChEMBL document CHEMBL3433997, “St. Jude Leishmania screening dataset” (2016).

In the first assay the target is Hexose transporter 1 (Plasmodium falciparum) (UniProt O97467). Briefly: ST_JUDE_LEISH: Cytotoxicity at 2uM final concentration against transgenic Leishmania Mexicana promastigotes LmPfHT that are glucose transport deficient and complemented with the Plasmodium falciparum hexose transporter. Activity is measured by DNA content using SYBR green in vitro. In kind it is functional.
On to `Cc1cc(N[C@@H](Cc2ccccc2)C(=O)NCc2cccc(F)c2)nc(NCC2CCCCC2)n1`, for which the inhibition was determined as 2.51%.
The same measure, in the same setting: the result for `Fc1ccc(C=NNc2nc3ccccc3[nH]2)cc1` reads 13.1%; that for `CNC(=O)c1ccccc1Nc1cc(Nc2cc(OC)ccn2)ncc1Cl`, 7.66%.
As to `CN(C)CC(=O)Nc1cccc(Nc2nccc(NCC(O)c3ccccc3)n2)c1` (stereo not given), the inhibition turned out to be 0.33%.
With `CCn1c(-c2nonc2N)nc2c(-c3cccc(NC(=O)Nc4cccc(C(F)(F)F)c4)c3)ncc(OCCCN)c21`, the inhibition stood at 1.37%.
Regarding `CCn1c(-c2ccccc2)cc2nnc3ccccc3c21`, the inhibition was 5.32%.
On to `Cc1csc2nc(C(C)c3ccc(NC(=O)c4cccs4)cc3)oc(=O)c12` (stereo not given), for which the inhibition is -0.57%.
On the same count and under the same terms, the result for `Cc1cccc2nc(-c3cccc(-c4cccc(NC(=O)CNC(=O)c5ccc(O)cc5)c4)c3)[nH]c12` reads -0.56%; that for `COc1ccc2nccc([C@@H](O)CN3CCC(NCCOc4cccc(C(F)(F)F)c4Cl)CC3)c2c1`, 12%.
Turning to `CC(C)N1CCN(c2ccc(OCCCCN3CCN(c4cccc(Cl)c4Cl)CC3)c(C(F)(F)F)c2)CC1`, the inhibition is -1.01%.
The same measure, in the same setting: next, `Cc1cccc(-c2nn(-c3ccccc3)c3[nH]c(=O)c(CN4CCSCC4)cc23)c1`: -2.03%; `Cc1cc(-c2nc3cncc(-c4cccc(CN5CCCC5Cc5cccnc5)c4)c3n2C)nn1C` (stereo not given): -2.01%; `O=C(NCCCCCN1CCC(c2c[nH]c3ccccc23)CC1)Nc1cccc(Br)c1`: 7.56%.
On the same count and under the same terms, next, `Cc1[nH]c(C)c(-c2ccc(OCc3ccccc3)cc2)c(=O)c1Br`: 1.22%.
Still for that read-out and setting: next, `Cc1[nH]n(-c2cccc(C(F)(F)F)c2)c(=O)c1-c1ccc(Cl)cc1`: 6.35%; `O=C(Nc1ccc(C(F)(F)F)cc1)c1ccc(NCCCN2CCCCCC2)c([N+](=O)[O-])c1`: 6.55%.
`N#Cc1ccc(CN2CCCN(Cc3cccc(NC(=O)c4ccc(-c5ccccc5)cc4)c3)CC2)cc1`: the inhibition was determined as 9.67%.
As for `CCN(CC)S(=O)(=O)c1ccc(C(C)NC(=O)c2ccccc2COc2ccccc2)cc1` (stereo not given), the inhibition was 5.1%.
As for `CCc1cn(C)c2c(N3CCCC3=O)cc(C(=O)N[C@@H](Cc3ccccc3)[C@H](O)CNC3CCCCC3)cc12`, the inhibition amounted to 11%.
Same read-out and setting: next, `O=C(NCCNc1ccnc2cc(Cl)ccc12)c1ccccc1F`: 1.06%.
On the same count and under the same terms, the result for `CC(C)(CNC(=O)C1CCN(CCOCc2ccccc2)CC1)c1nc(-c2ccc(Cl)c(O)c2)c(-c2ccncc2)[nH]1` reads 0.65%; that for `NC(=O)c1cccc(CNC(=O)NC[C@H]2CN(Cc3ccc(Cl)c(Cl)c3)CCO2)c1`, 6.84%.
Still for that read-out and setting: the result for `O=C1OC(c2ccccc2)(c2ccccc2)CN1C1CCN(Cc2ccc(O)c(Cl)c2)C1` (stereo not given) reads 1.04%; that for `Cc1ccc(-n2c(=O)c3cccnc3n2CC(=O)Nc2cccc(C)c2C)cc1`, 5.98%.
On to `CN(CCc1ccccc1)c1ncc(-c2cccc(CNCCC3CCCN3C)c2)cn1` (stereo not given), for which the inhibition worked out at 67%.
Same read-out and setting: next, `Cc1nc(N)nc(N)c1OCCCCCCOc1ccccc1`: 4.83%.
The same measure, in the same setting: next, `COc1cc2nc(NCCCO)nc(Nc3ccc(Oc4ccccc4)cc3)c2cc1OC`: 6.09%; `C=CCOC(=O)N1CCC(CNCc2ccc(-c3cccc(-c4nc5ccccc5[nH]4)c3)cc2)C1` (stereo not given): 1.73%.
Still for that read-out and setting: next, `CN(CCCCCNC(=O)/C=C/c1ccc(Cl)c(Cl)c1)CCc1c[nH]c2ccccc12`: 20%.
In the case of `Cc1cccc2nc(-c3ccc(-c4cccc(NC(=O)c5cncn5C)c4)s3)[nH]c12`, the inhibition came to 2.43%.
Consider `COC(=O)c1cccc(CNCc2cccc(-c3csc(-c4nc5ccccc5[nH]4)c3)c2)c1`, for which the inhibition amounted to 8.51%.
On the same count and under the same terms, next, `O=C(/C=C/c1ccc(Cl)c(Cl)c1)NC1CCC(CN2CCC(c3nc4cccnc4[nH]3)CC2)CC1` (stereo not given): 2.5%; `CCn1cc(CN2C(=O)C(c3ccccc3)(c3ccccc3)N=C2N)cn1`: 2%.
Same read-out and setting: the result for `Cc1cccc2nc(-c3cccc(-c4cccc(NC(=O)c5cccnc5Cl)c4)c3)[nH]c12` reads 2.51%; that for `O=C(Nc1ccc(OC2CCN(Cc3ccc(F)cc3)CC2)c(Cl)c1)c1cccs1`, 0.38%.
The same measure, in the same setting: the result for `CC(C)CCN(Cc1cncn1Cc1cccc(C(F)(F)F)c1)C(=O)c1ccccc1C#N` reads -0.35%; that for `Cc1cc(-c2ccc(CNC3Cc4ccccc4C3)cc2)ccc1S(=O)(=O)NCCN1CCCC1`, 30.9%.
Turning to `Cc1cc(N[C@@H](Cc2ccccc2)C(=O)NCc2cccc(F)c2)nc(Nc2ccccc2)n1`, the inhibition came out at 7.5%.
For the compound `O=c1cc(NCCCNCc2cc(F)cc(C(F)(F)F)c2)[nH]c2ccccc12`, the inhibition is -0.14%.
`O=C(Nc1ccc(Cl)cc1)Nc1ccc2c(c1)N1CCN=C1S2`: the inhibition is -1.2%.

For a further assay, the target named is Glucose transporter (Leishmania mexicana) (UniProt O61059). Briefly: ST_JUDE_LEISH: Cytotoxicity at 2uM final concentration against transgenic Leishmania Mexicana promastigotes LmGT2 that are glucose transport deficient and complemented with the L. Mexicana glucose transporter 2. Activity is measured by DNA content using SYBR green in vitro. In kind it is functional.
For `Cc1cc(N[C@@H](Cc2ccccc2)C(=O)NCc2cccc(F)c2)nc(NCC2CCCCC2)n1`, the inhibition is -1.9%.
The same measure, in the same setting: the result for `Fc1ccc(C=NNc2nc3ccccc3[nH]2)cc1` reads 12.1%.
Turning to `CNC(=O)c1ccccc1Nc1cc(Nc2cc(OC)ccn2)ncc1Cl`, the inhibition came to 6.6%.
On the same count and under the same terms, next, `CN(C)CC(=O)Nc1cccc(Nc2nccc(NCC(O)c3ccccc3)n2)c1` (stereo not given): -0.94%.
On the same count and under the same terms, the result for `CCn1c(-c2nonc2N)nc2c(-c3cccc(NC(=O)Nc4cccc(C(F)(F)F)c4)c3)ncc(OCCCN)c21` reads 0.62%; that for `CCn1c(-c2ccccc2)cc2nnc3ccccc3c21`, 5.02%.
Same read-out and setting: next, `Cc1csc2nc(C(C)c3ccc(NC(=O)c4cccs4)cc3)oc(=O)c12` (stereo not given): -0.38%.
In the case of `Cc1cccc2nc(-c3cccc(-c4cccc(NC(=O)CNC(=O)c5ccc(O)cc5)c4)c3)[nH]c12`, the inhibition was -0.5%.
Still for that read-out and setting: next, `COc1ccc2nccc([C@@H](O)CN3CCC(NCCOc4cccc(C(F)(F)F)c4Cl)CC3)c2c1`: 6.66%; `CC(C)N1CCN(c2ccc(OCCCCN3CCN(c4cccc(Cl)c4Cl)CC3)c(C(F)(F)F)c2)CC1`: 0.98%; `Cc1cccc(-c2nn(-c3ccccc3)c3[nH]c(=O)c(CN4CCSCC4)cc23)c1`: 1.18%.
On the same count and under the same terms, the result for `Cc1cc(-c2nc3cncc(-c4cccc(CN5CCCC5Cc5cccnc5)c4)c3n2C)nn1C` (stereo not given) reads -0.34%; that for `O=C(NCCCCCN1CCC(c2c[nH]c3ccccc23)CC1)Nc1cccc(Br)c1`, 5.45%; that for `Cc1[nH]c(C)c(-c2ccc(OCc3ccccc3)cc2)c(=O)c1Br`, -2.04%.
Still for that read-out and setting: the result for `Cc1[nH]n(-c2cccc(C(F)(F)F)c2)c(=O)c1-c1ccc(Cl)cc1` reads 5.69%; that for `O=C(Nc1ccc(C(F)(F)F)cc1)c1ccc(NCCCN2CCCCCC2)c([N+](=O)[O-])c1`, 6.28%.
`N#Cc1ccc(CN2CCCN(Cc3cccc(NC(=O)c4ccc(-c5ccccc5)cc4)c3)CC2)cc1`: the inhibition was 4.12%.
Still for that read-out and setting: next, `CCN(CC)S(=O)(=O)c1ccc(C(C)NC(=O)c2ccccc2COc2ccccc2)cc1` (stereo not given): 5.03%.
The same measure, in the same setting: the result for `CCc1cn(C)c2c(N3CCCC3=O)cc(C(=O)N[C@@H](Cc3ccccc3)[C@H](O)CNC3CCCCC3)cc12` reads 11.5%; that for `O=C(NCCNc1ccnc2cc(Cl)ccc12)c1ccccc1F`, -0.19%.
Still for that read-out and setting: next, `CC(C)(CNC(=O)C1CCN(CCOCc2ccccc2)CC1)c1nc(-c2ccc(Cl)c(O)c2)c(-c2ccncc2)[nH]1`: 2.74%; `NC(=O)c1cccc(CNC(=O)NC[C@H]2CN(Cc3ccc(Cl)c(Cl)c3)CCO2)c1`: 6.5%.
For `O=C1OC(c2ccccc2)(c2ccccc2)CN1C1CCN(Cc2ccc(O)c(Cl)c2)C1` (stereo not given), the inhibition was -0.68%.
The same measure, in the same setting: next, `Cc1ccc(-n2c(=O)c3cccnc3n2CC(=O)Nc2cccc(C)c2C)cc1`: 7.74%.
Same read-out and setting: next, `CN(CCc1ccccc1)c1ncc(-c2cccc(CNCCC3CCCN3C)c2)cn1` (stereo not given): 109%; `Cc1nc(N)nc(N)c1OCCCCCCOc1ccccc1`: -0.89%; `COc1cc2nc(NCCCO)nc(Nc3ccc(Oc4ccccc4)cc3)c2cc1OC`: 4.69%.
Regarding `C=CCOC(=O)N1CCC(CNCc2ccc(-c3cccc(-c4nc5ccccc5[nH]4)c3)cc2)C1` (stereo not given), the inhibition amounted to 3.33%.
In the case of `CN(CCCCCNC(=O)/C=C/c1ccc(Cl)c(Cl)c1)CCc1c[nH]c2ccccc12`, the inhibition was determined as 12.6%.
Regarding `Cc1cccc2nc(-c3ccc(-c4cccc(NC(=O)c5cncn5C)c4)s3)[nH]c12`, the inhibition was -2.47%.
The same measure, in the same setting: next, `COC(=O)c1cccc(CNCc2cccc(-c3csc(-c4nc5ccccc5[nH]4)c3)c2)c1`: 6.38%; `O=C(/C=C/c1ccc(Cl)c(Cl)c1)NC1CCC(CN2CCC(c3nc4cccnc4[nH]3)CC2)CC1` (stereo not given): -2.89%.
Turning to `CCn1cc(CN2C(=O)C(c3ccccc3)(c3ccccc3)N=C2N)cn1`, the inhibition was -1.54%.
For the compound `Cc1cccc2nc(-c3cccc(-c4cccc(NC(=O)c5cccnc5Cl)c4)c3)[nH]c12`, the inhibition came out at 3.23%.
Same read-out and setting: the result for `O=C(Nc1ccc(OC2CCN(Cc3ccc(F)cc3)CC2)c(Cl)c1)c1cccs1` reads 8.58%; that for `CC(C)CCN(Cc1cncn1Cc1cccc(C(F)(F)F)c1)C(=O)c1ccccc1C#N`, 0.86%.
Same read-out and setting: the result for `Cc1cc(-c2ccc(CNC3Cc4ccccc4C3)cc2)ccc1S(=O)(=O)NCCN1CCCC1` reads 3.47%.
Still for that read-out and setting: next, `Cc1cc(N[C@@H](Cc2ccccc2)C(=O)NCc2cccc(F)c2)nc(Nc2ccccc2)n1`: 2.63%.
For the compound `O=c1cc(NCCCNCc2cc(F)cc(C(F)(F)F)c2)[nH]c2ccccc12`, the inhibition turned out to be 4.38%.
On the same count and under the same terms, the result for `O=C(Nc1ccc(Cl)cc1)Nc1ccc2c(c1)N1CCN=C1S2` reads 5.02%.
